Measurements: PubChem BioAssay AID1159580 (chemical genetic matrix, 2015)
Hit rate of the full screen: of about 5,500 compounds, about 2,000 (36%) were called active. Inconclusive results (about 18%) are left out. Rule as the data show it: active = normalized growth mostly below about 0.91 (no sharp cut-off); inconclusive = no clear call, values can overlap the other calls; inactive = mostly above about 0.92. The list shows a part of the results.

Test: chemical genetic growth profiling, strain panel (AID 1159580);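 also: tested at 20 µM; growth read once vehicle control cultures reached saturation at 30 °C; 1 = growth at the plate median or of vehicle wells; lower values mean less growth of the strain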
Details: S. cerevisiae deletion strains, growth OD

Measured: normalized growth

COc1ccc([C@@H]2Sc3ccccc3N(CCN(C)C)C(=O)[C@@H]2OC(C)=O)cc1
inactive: locus YAL013W, strain DEP1, stronger effect = lower value 0.989 | locus YAL040C, strain CLN3, stronger effect = lower value 1.01 | locus YCL061C, strain MRC1 (second series), stronger effect = lower value 0.988 | locus YDR150W, strain NUM1, stronger effect = lower value 1.01 | locus YDR363W, strain ESC2, stronger effect = lower value 0.951 | locus YER002W, strain NOP16, stronger effect = lower value 1.02 | locus YGR078C, strain PAC10, stronger effect = lower value 0.961 | locus YGR229C, strain SMI1, stronger effect = lower value 0.971 | locus YJR075W, strain HOC1, stronger effect = lower value 1 | locus YMR263W, strain SAP30, stronger effect = lower value 0.993 | locus YMR307W, strain GAS1, stronger effect = lower value 1 | locus YNL153C, strain GIM3, stronger effect = lower value 1.01 | locus YNL175C, strain NOP13, stronger effect = lower value 0.99 | locus YNL197C, strain WHI3, stronger effect = lower value 1.1 | locus YNL224C, strain SQS1, stronger effect = lower value 1.02 | locus YNL322C, strain KRE1, stronger effect = lower value 0.967 | locus YOR083W, strain WHI5 (second series), stronger effect = lower value 1.03 | locus YPL055C, strain LGE1, stronger effect = lower value 0.955 | locus YPL241C, strain CIN2, stronger effect = lower value 0.988
